PubChem BioAssay AID1209 (Sanford-Burnham Center for Chemical Genomics, 2008)
The campaign covered roughly 190,000 compounds. About 810 (0.43%) were called active. Rule as the data show it: active = inhibition above about 50%; inactive = the rest. What follows is part of a selection rich in actives, with near analogues and random picks from the rest.

Each molecule was assayed against Mannose-6-phosphate isomerase (Homo sapiens) (UniProt P34949) (assay: MPI enzyme activity inhibition – biochemical, fluorescence intensity, coupled assay, primary screen (AID 1209;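 also: plate controls were DMSO vehicle for no effect and wells lacking substrate for full effect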)). Details: purified PMI enzyme, at 20 µM, active compounds read high.
Sequence of Mannose-6-phosphate isomerase (Homo sapiens) (P34949 whole entry, looked up): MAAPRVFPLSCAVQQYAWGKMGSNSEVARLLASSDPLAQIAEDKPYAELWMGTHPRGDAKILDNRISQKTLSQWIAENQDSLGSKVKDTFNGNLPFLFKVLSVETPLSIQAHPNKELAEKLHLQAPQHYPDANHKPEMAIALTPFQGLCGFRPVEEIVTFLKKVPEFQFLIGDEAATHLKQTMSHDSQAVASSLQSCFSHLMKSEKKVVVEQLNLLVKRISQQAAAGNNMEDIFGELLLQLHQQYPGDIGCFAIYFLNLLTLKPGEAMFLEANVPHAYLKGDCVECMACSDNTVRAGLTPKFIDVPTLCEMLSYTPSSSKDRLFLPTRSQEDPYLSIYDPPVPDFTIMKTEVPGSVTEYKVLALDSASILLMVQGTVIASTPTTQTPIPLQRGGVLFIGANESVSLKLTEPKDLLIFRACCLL

Structure (SMILES) | inhibition
O=C(C1CCCO1)N1CCC2(CC1)OCCO2 (centres undefined) | 5.3% (inactive)
O=c1c(/C=N/N2CCOCC2)c(O)n(-c2ccccc2)c(=S)n1-c1ccccc1 | 4.6% (inactive)
O=c1[nH]c(=S)n(C2CC2)c(O)c1/C=N/Nc1ccccc1 | -61.8% (inactive)
O=C(C1CC(c2ccc(F)cc2)=NO1)N1CCC2(CC1)OCCO2 (centres undefined) | -5.3% (inactive)
Cc1cc(C=C2C(=O)N(C)C(=S)N(C)C2=O)c(C)n1C1CCCC1 | 6% (inactive)
CCCCn1c(NC(=O)c2ccc(Br)o2)c(C(=O)OCC)c2nc3ccccc3nc21 | 22.2% (inactive)
Cc1nc2cc(C(F)(F)F)ccc2n1C1CCN(Cc2nnnn2Cc2cccs2)CC1 | 9.2% (inactive)
Oc1ccc(/C=N/NP(=S)(c2ccccc2)c2ccccc2)cc1 | 14.9% (inactive)
CCOCCCNC(=O)CN1C2CCC1CC(O)(c1ccc(OC)cc1)C2 (centres undefined) | 15% (inactive)
CN1CCc2nc(N)c(C#N)c(-c3ccccc3)c2C1 | 2.3% (inactive)
COCCOC(=O)c1c(N)n(Cc2ccccc2)c2nc3ccccc3nc12 | 14.3% (inactive)
CCn1nc(-c2cccs2)nc2c(=O)n(C)c(=O)nc1-2 | 6.3% (inactive)
CC1=CC(=O)NP(=O)(Oc2ccc3ccccc3c2)N1 (centres undefined) | 78.5% (active)
CCOP(=O)(C#CC(C)(C)C)C(C)(O)c1ccccc1 (centres undefined) | 3.1% (inactive)
CCOC(=O)C1C(=O)N(C)C2(C)CC1c1cc(OC)ccc1O2 (centres undefined) | -7% (inactive)
CCCCc1nc(N2CCNCC2)c(C#N)c2c1CSC(C)(C)C2 | 3.9% (inactive)
N#CCCn1cc(C=C2C(=O)NC(=O)NC2=O)c(-c2ccccc2)n1 | -7.4% (inactive)
Cc1ccsc1C(=O)C1CCCN(Cc2cnn(C)c2)C1 (centres undefined) | 9.3% (inactive)
CCCCC(=O)N/N=C/c1c(O)n(C2CC2)c(=S)[nH]c1=O | 20.6% (inactive)
c1ccc(CCn2nnnc2CN2CCC(n3nnc4ccccc43)CC2)cc1 | -11.1% (inactive)
CCn1nc(/C=C/c2ccccc2)nc2c(=O)n(C)c(=O)nc1-2 | 39.7% (inactive)
Cc1cc(C=C2C(=O)N(C)C(=S)N(C)C2=O)c(C)n1C1CCCCC1 | -12.8% (inactive)
COCCCn1c(N)c(C(=O)NCCC(C)C)c2nc3ccccc3nc21 | 37.9% (inactive)
CCc1ccc(N2C(=O)NC(=O)C(CCc3ccncc3)(CCc3ccncc3)C2=O)cc1 | 4.9% (inactive)
CC12CCC3C(CCC4C/C(=N/O)CCC43C)C1CCC2O (centres undefined) | 2.7% (inactive)

Structure (SMILES) | inhibition
CC(C)CCn1c(N)c(C(=O)NCc2cccs2)c2nc3ccccc3nc21 | 24.5% (inactive)
COC(=O)N(c1ccc(OC)cc1)P1(=S)OCCC(C)O1 (centres undefined) | 62.3% (active)
O=C(O)CCn1cc(C=C2C(=O)NC(=O)NC2=O)c(-c2cc3ccccc3oc2=O)n1 | -3.7% (inactive)
COc1ccc(C(CC(=O)N2CCC3(CC2)OCCO3)NS(=O)(=O)c2ccc(OC)cc2)cc1 (centres undefined) | 4.9% (inactive)
CCn1nc(-c2ccccc2)nc2c(=O)n(C)c(=O)nc1-2 | -4.4% (inactive)
O=C1NC(=O)C(CCc2ccncc2)(CCc2ccncc2)C(=O)N1CCc1ccc(F)cc1 | -4.4% (inactive)
COc1cccc(NP(=O)(Oc2ccc(Cl)cc2)Oc2ccc(Cl)cc2)c1 | 18.7% (inactive)
CCc1c(C)nc(N)nc1N1N=C1SCC(N)=O | -3% (inactive)
O=C(O)CCn1cc(C=C2C(=O)NC(=S)NC2=O)c(-c2ccccc2)n1 | 55.5% (active)
Oc1ccc(CC2CC3CCN2CC3)cc1O (centres undefined) | 52.7% (active)
CCC(C)NC(=O)c1c(N)n(CCCOC)c2nc3ccccc3nc12 (centres undefined) | 56% (active)
COc1cccc(N2C(=O)NC(=O)C3(Cc4cc(C)ccc4N(C)C3)C2=O)c1 (centres undefined) | -37% (inactive)
Cc1cc(=O)[nH]c(SCc2nc3ccccc3c(=O)n2-c2ccccc2C)n1 | 0.9% (inactive)
O=C(O)CCn1cc(C=C2C(=O)NC(=O)NC2=O)c(-c2ccc(Br)cc2)n1 | 5.8% (inactive)
COc1ccc(P2(=O)Nc3ccccc3N2)cc1 | 16.8% (inactive)
CC1CC(OP(O)(=S)c2ccc(N(C)C)cc2NC(=O)c2cccs2)CC(C)(C)C1 (centres undefined) | 59.7% (active)
COc1ccc(CC2c3cc(OC)c(OC)cc3CCN2C)cc1O (centres undefined) | -2.1% (inactive)
COc1ccc2[nH]c(C)c(CCN3CCC(=O)C(C)C3C)c2c1 (centres undefined) | 13.4% (inactive)
O=c1[nH]c(=O)n(-c2cccc(Cl)c2)c(O)c1C=NCCCN1CCOCC1 | 4.5% (inactive)
COC(=O)N(c1ccccc1)P1(=S)OCCO1 | 24.3% (inactive)
Cn1c(O)c(C(=O)c2ccccc2)c(=O)n(C)c1=O | -12.2% (inactive)
CN1CCN(c2c(N)c(=O)oc3ccccc23)CC1 | 0.6% (inactive)
CCCCn1c(NC(=O)c2ccco2)c(C(=O)OCC)c2nc3ccccc3nc21 | 55.8% (active)
CCc1ccc(CN2CCN(Cc3ccc(SC)cc3)CC2)cc1 | -14.5% (inactive)
O=C1c2ccccc2C(=O)N1Cc1nc2ccccc2c(=O)n1-c1ccccn1 | -3% (inactive)

Structure (SMILES) | inhibition
CC1C(c2cccs2)=[N+]([O-])C(C)(C(=O)c2cccs2)N1O (centres undefined) | -1.9% (inactive)
O=C(N/N=C/c1c(O)n(C2CC2)c(=S)[nH]c1=O)c1ccccc1O | 60.8% (active)
CCOC(=O)N(c1ccccc1)P1(=S)OCC(C)O1 (centres undefined) | -1.5% (inactive)
O=C1C2CCN(CC2)C1Cc1ccccc1O (centres undefined) | -6.7% (inactive)
Cc1ccc2c(c1)=C/C(=C\c1c(O)[nH]c(=O)[nH]c1=O)C(=O)N=2 | 65% (active)
Cn1ccnc1P(=S)(c1nccn1C)c1nccn1C | -5% (inactive)
CCN1C(=O)C(=Cc2cc(C)n(C3CC3)c2C)C(=O)N(CC)C1=S | 63.8% (active)
Cc1ccccc1N1C(=O)NC(=O)/C(=C\c2ccc3c(c2)CCCN3Cc2ccccc2)C1=O | -9% (inactive)
Cn1c(O)c(C=NC2CCCCCC2)c(=O)[nH]c1=S | 6.6% (inactive)
CN(C)CCCN=Cc1c(O)n(CCc2ccccc2)c(=O)[nH]c1=O | -1.1% (inactive)
CCCCCCOc1ccc(CN2CCN(CCO)CC2)cc1 | -11.3% (inactive)
CN(C)C(=O)Oc1c(Cl)cc(Cl)c2cccnc12 | 8.2% (inactive)
CN(C)c1cccc2c(C#N)ccc(N(C)C)c12 | 82% (active)
Cc1ccc2c(c1)=C/C(=C\c1c(O)[nH]c(=S)[nH]c1=O)C(=O)N=2 | 21.3% (inactive)
CCCCCn1c(N)c(C(=O)NCc2cccs2)c2nc3ccccc3nc21 | 51.9% (active)
O=C(O)CCn1cc(C=C2C(=O)NC(=S)NC2=O)c(-c2cccc(Cl)c2)n1 | 64.1% (active)
Cn1ncnc2c(=O)n(C)c(=O)nc1-2 | 74.8% (active)
C=C1N2CCC(CC2)C1(O)c1ccc(C)c(C)c1 (centres undefined) | -10.2% (inactive)
Cc1ccc(NP(=O)(c2ccccc2)c2nc3ccccc3s2)cc1 (centres undefined) | 80.5% (active)
C[C@]12CC[C@@H]3c4ccc(O)c(O)c4CC[C@H]3[C@@H]1CC[C@@H]2O | 75.9% (active)
CC12CCC(=O)C=C1CCC1C2CCC2(C)C(O)CCC12 (centres undefined) | -6.1% (inactive)
COc1ccc(C2=NCC(=O)N(CC(=O)NCc3ccco3)c3sc4c(c32)CCCC4)cc1 | 4.5% (inactive)
CCOC(=O)C1(CCc2ccccc2)CCN(Cc2cccc3cnccc23)CC1 | 24.8% (inactive)
O=C(O)CCn1cc(C=C2C(=O)NC(=S)NC2=O)c(-c2cc3ccccc3oc2=O)n1 | -33.9% (inactive)
COC(=O)c1ccccc1N=Cc1c(O)[nH]c(=S)[nH]c1=O | -42.9% (inactive)

Structure (SMILES) | inhibition
CCCCCn1c(N)c(C(=O)NCCN2CCOCC2)c2nc3ccccc3nc21 | 25.4% (inactive)
O=C1CC(=O)N(c2cccc(Cl)c2)C(=O)N1 | 0.2% (inactive)
O=c1c2ccccc2nc(-c2cccs2)n1-c1ccccc1 | -8.6% (inactive)
COc1ccc(N/N=C/c2c(O)n(-c3cccc(C)c3)c(=O)[nH]c2=O)cc1 | -72.8% (inactive)
CC(=O)Nc1ccccc1OC(=O)N(C)C | 7.3% (inactive)
O=C(Cc1ccccc1)OCCNC(=O)c1cccnc1 | -4% (inactive)
CC(C)(C)c1ccc(S(=O)(=O)N2CC3CC(C2)c2cccc(=O)n2C3)cc1 (centres undefined) | -3.5% (inactive)
CN(C)c1ccc([P+](=O)c2ccc(N(C)C)cc2)cc1 | 10.8% (inactive)
Oc1ccccc1/C=N/NP(=S)(c1ccccc1)c1ccccc1 | 6.9% (inactive)
CCCCn1c(N)c(C(=O)NCc2cccs2)c2nc3ccccc3nc21 | 59.9% (active)
Cc1c(C=O)c2ccccc2n1Cc1cccc(F)c1 | -20.1% (inactive)
CCCCNC(=O)c1c(N)n(CCCOC)c2nc3ccccc3nc12 | 41.1% (inactive)
CCn1c(=O)n(CC)c2cc([N+](=O)[O-])c(N3CCNCC3)cc21 | 0.8% (inactive)
Cc1cccc2c1=NC(=O)/C(=C/c1c(O)[nH]c(=O)[nH]c1=O)C=2 | -7.2% (inactive)
O=P(c1ccccc1)(c1nc2ccccc2s1)N1CCOCC1 (centres undefined) | -5.8% (inactive)
Cc1nc2c(=O)n(C)c(=O)nc-2n(C)n1 | 73.6% (active)
CCCCCCn1c(N)c(C(=O)NCCN2CCOCC2)c2nc3ccccc3nc21 | 28.6% (inactive)
Cc1ccccc1C(=O)NC(Oc1ccccc1)C(Cl)(Cl)Cl (centres undefined) | 6.5% (inactive)
COc1cccc(N2CCN(Cc3cccc(Cl)c3)CC2)c1 | 9.6% (inactive)
CC(=O)N(C1=NCCCS1)c1ccccc1Cl | -4.6% (inactive)
Oc1ccc(/C=N/NP(=S)(c2ccccc2)c2ccccc2)c(O)c1O | 62.4% (active)
CCOC(=O)c1c(N)n(CCCOC(=O)c2ccco2)c2nc3ccccc3nc12 | 6% (inactive)
COCCNP(=O)(c1ccccc1)c1nc2ccccc2s1 (centres undefined) | 1.6% (inactive)
CCCCn1c(N)c(C(=O)NCCN2CCOCC2)c2nc3ccccc3nc21 | 17.1% (inactive)
